Among the data in PubChem BioAssay AID868 (SRMLSC, 2007) are inhibition values, retold here.

The term inhibition denotes the change of the read-out against control, counted positive when it falls.

Out of some 190,000 compounds screened, about 3,500 (1.8%) were called active.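 How the source made its calls: active means inhibition above a set limit, 3 SD over mean compound inhibition (cut at about 8.4% in these data); inactive means the rest.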 For the sample, actives were picked, then their nearest neighbours and some compounds at random.

The nature of this assay: inhibitors of the yeast RAM network, primary screen, dse1pr::URA3 reporter, 5-FOA selection (AID 868).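 Further: 0% = DMSO-only wells with no growth and 100% = 10 µM 1-NA-PP1 full growth; inhibition rescues growth on 5-FOA so higher OD means more RAM inhibition.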 The note with it: S. cerevisiae dse1pr::URA3 reporter, 5-FOA growth OD615, 2 d; at 50 µM; stronger effect = higher value; analog-sensitive cbk1-as2 kinase mutant strain.
As to `COCCCNC(=O)/C=C/c1ccc(OCc2c(F)cccc2Cl)cc1`, the inhibition is 0.89% (inactive).

For the compound `Cc1ccc(NC(=O)c2csc3c2CCCC3)cc1`, the inhibition was 0.75% (inactive). Under `CC(C)(C)NC(=O)COC(=O)c1cc(Br)ccc1Cl` stands -0.13% (inactive); under `O=C(Nc1ccc2c(c1)CCC2)c1ccc(Br)s1`, 1.86% (inactive); under `CCCSc1nc(NCc2ccco2)c2c3c(sc2n1)COC(C)(CC)C3` (stereo unspecified), 13.4% (active). Then `COc1cc(C2C(C(=O)c3ccc(C)o3)=C(O)C(=O)N2Cc2cccnc2)ccc1O` (stereo unspecified), with 0.23% (inactive); and `O=C(Cc1cccc2ccccc12)Nc1ccc2oc(-c3ccccc3)nc2c1`, with 1.7% (inactive); and `Clc1ccc(CSc2nnc(/C=C/c3ccccc3)o2)c(Cl)c1`, with 9.57% (active).

As for `CN(C)CCSc1nc(N)c2c3c(sc2n1)COC(C)(C)C3`, the inhibition is 0.35% (inactive).

Turning to `N#Cc1c(C(F)(F)F)cc(-c2ccc(Cl)cc2)nc1SCC(=O)O`, the inhibition was 2.99% (inactive). Consider `CC(C)c1csc(CN2CCC(CO)(Cc3ccccc3)CC2)n1`, for which the inhibition was 1.22% (inactive). As to `CN1CCNC(=O)C1CC(=O)N1CC=C(c2ccc(F)cc2)CC1` (stereo unspecified), the inhibition was -0.5% (inactive). In the case of `Cc1sc2nc(CSCC(=O)Nc3c(Cl)cccc3Cl)[nH]c(=O)c2c1C`, the inhibition was 4.58% (inactive). As to `COc1ccc(NC(=O)Cn2c(=O)n(Cc3ccco3)c(=O)c3ccccc32)cc1`, the inhibition is 2.68% (inactive). As for `CC(NC(=O)CCC(=O)N1CCN(S(=O)(=O)c2ccc(Cl)cc2)CC1)c1ccccc1` (stereo unspecified), the inhibition was 2.73% (inactive). Regarding `Nc1cc(C(F)(F)F)ccc1N1CCOCC1`, the inhibition is 2.42% (inactive). Under `O=C(COC(=O)CNC(=O)c1ccccc1F)NCC(F)(F)F` stands 3.2% (inactive); under `COc1cc(/C=N/NC(=S)Nc2cccnc2)cc(OC)c1O`, 0.73% (inactive); under `O=C(OCc1ccc(Br)cc1)c1cccc(-c2nnc(-c3ccccc3)o2)c1`, 12% (active). Under `Cc1ccc(C2C3=C(Nc4[nH]n(-c5ccccc5)c(=O)c42)c2ccccc2C3=O)cc1` (stereo unspecified) stands 4.88% (inactive); under `CCOc1cc(NS(=O)(=O)c2ccc(OC)cc2)c(OCC)cc1NC(C)=O`, 3.5% (inactive).

Turning to `COC(=O)c1ccc(C2C(Oc3ccccc3C)C(=O)N2CCc2ccc(OC)c(OC)c2)cc1` (stereo unspecified), the inhibition was 12.4% (active).

As to `Cc1c(CN2CCC(C)CC2)c(=O)n(-c2ccccc2)n1C`, the inhibition was 0.66% (inactive). For the compound `S=C(NCc1ccc(Cl)cc1)NC12CC3CC(CC(C3)C1)C2`, the inhibition is 5.19% (inactive). For the compound `CCN(CC)CC1(O)CCN(C(=O)c2ccc(Cl)c(Cl)c2)CC1`, the inhibition was 1.77% (inactive).

As for `CCC[C@@H]1C[C@@]1(CCC)[C@@H](NC(=O)c1ccccc1)c1ccc(C(=O)OC)cc1`, the inhibition is 9.65% (active).
